# Experimental data: publication PMC13083723 (Patterns, 2026)
# The whole screen tested about 5,400 compounds, of which about 190 (3.5%) showed an effect of 50% or more. The full list was thinned out, with strong results kept by preference.
# Tested on: Vero-E6
# Experiment: primary screen, phospholipidosis by LipidTOX staining; higher = more effect of the substance
# Conditions: 10 µM
# Summary of the method: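 Single-concentration screen at 10 μM, with DMSO 0.1 v/v % and amiodarone 10 μM as controls. Read-out is LipidTOX Red phospholipid staining, which tolerates aldehyde fixation, in Vero-E6 cells.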
row,SMILES,result_ITMP
1,OC1(c2ccc(Cl)c(C(F)(F)F)c2)CCN(CCCC(c2ccc(F)cc2)c2ccc(F)cc2)CC1,36.2%
2,C[C@@H](O)[C@H]1C(=O)N2C(C(=O)[O-])=C([C@H]3CCCO3)S[C@H]12,-1.64%
3,c1ccc(Cn2c(-c3ccc(OC[C@H](C4CCNCC4)n4c(-c5ccccc5)nc5ccccc54)cc3)nc3ccccc32)cc1,13.3%
4,O=C([O-])c1ccccc1-c1c2cc(I)c(=O)c(I)c-2oc2c(I)c([O-])c(I)cc12,7.91%
5,CC(=O)CC(=O)[O-],1.77%
6,Fc1cc(F)c2c(c1)[C@H]1C=CC[C@H]1C(c1cccnc1)N2 (mixture of isomers),-14.4%
7,C[C@@H]1CC[C@@]2(OC1)O[C@H]1C[C@H]3[C@@H]4CC=C5C[C@@H](O[C@@H]6O[C@H](CO)[C@@H](O[C@@H]7O[C@@H](C)[C@H](O)[C@@H](O)[C@H]7O)[C@H](O)[C@H]6O[C@@H]6O[C@@H](C)[C@H](O)[C@@H](O)[C@H]6O)CC[C@]5(C)[C@H]4CC[C@]3(C)[C@H]1[C@@H]2C,18.9%
8,O=C(O)CCc1ccc(NCc2cccc(Oc3ccccc3)c2)cc1,-4.86%
9,CO/N=C(\C(=O)N[C@@H]1C(=O)N2C(C(=O)[O-])=CCS[C@H]12)c1csc(N)n1,-1.89%
10,O=C([O-])[C@H](O)[C@@H](O)[C@H](O)[C@H](O)C(O)CO (stereo partly shown),-2.51%
11,NC(=O)C1=CN([C@@H]2O[C@H](COP(=O)([O-])OP(=O)([O-])OC[C@H]3O[C@@H](n4cnc5c(N)ncnc54)[C@H](O)[C@@H]3O)[C@@H](O)[C@H]2O)C=CC1,-10.8%
12,O=C([O-])CCC(=O)OC[C@H](NC(=O)C(Cl)Cl)C(O)c1ccc([N+](=O)[O-])cc1 (stereo partly shown),1.81%
13,C[C@@H]1CC[C@H]2C(C)(C)[C@H]3C[C@@]12CC[C@@]3(C)O,4.78%
14,CCN(CC)CCOc1ccc(/C(=C(\Cl)c2ccccc2)c2ccccc2)cc1,108%
15,CC(=O)O[C@H]1CC[C@@]2(C)C(=CC(=O)[C@@H]3[C@@H]2CC[C@]2(C)C(=O)CC[C@@H]32)C1,-7.66%
16,CC(C)(N)c1cc(C(=O)N[C@@H]2CCc3ccc(OC4=C5CCC(=O)N=C5NC=C4)cc3C2)cc(C(F)(F)F)c1,28.9%
17,CC(C)C[C@H](NC(=O)CNC(=O)[C@H](Cc1ccc(O)cc1)NC(=O)[C@H](CO)NC(=O)[C@H](Cc1c[nH]c2ccccc12)NC(=O)[C@H](Cc1c[nH]cn1)NC(=O)[C@@H]1CCC(=O)N1)C(=O)N[C@@H](CCCNC(=N)N)C(=O)N1CCC[C@H]1C(=O)NCC(N)=O,1.23%
18,Cc1cc(Nc2ncc(Cl)c(Nc3ccccc3S(=O)(=O)C(C)C)n2)c(OC(C)C)cc1C1CCNCC1,50.9%
19,C[C@H]1[C@H](C)CC[C@]2(C(=O)O)CC[C@]3(C)C(=CC[C@@H]4[C@@]5(C)C[C@@H](O)[C@H](O)[C@@](C)(CO)[C@@H]5CC[C@]43C)[C@H]12,-2.77%

row,SMILES,result_ITMP
1,CS(=O)(=O)CCNCc1nc(-c2ccc3ncnc(Nc4ccc(OCc5cccc(F)c5)c(Cl)c4)c3c2)cs1,2.46%
2,c1ccc2nc(N3CCNCC3)ccc2c1,9.23%
3,CNCCC=C1c2ccccc2C=Cc2ccccc21,42.4%
4,CNCCCC1(c2ccccc2)OC(C)(C)c2ccccc21 (stereo not shown),29.5%
5,CC1(C)C[C@@H]1C(=O)N/C(=C\CCCCSC[C@H](N)C(=O)[O-])C(=O)O,-1.62%
6,CO[C@H]1C[C@H](O[C@H]2CC[C@@]3(C)[C@H](CC[C@@H]4[C@@H]3CC[C@]3(C)[C@@H](C5=CC(=O)OC5)[C@@H](OC(C)=O)C[C@]43O)C2)O[C@@H](C)[C@@H]1O,-2.23%
7,COc1ccc(CCN(C)CCCOc2ccc(S(=O)(=O)c3c(C(C)C)c4ccccc4n3C)cc2)cc1OC,84.7%
8,CCn1cc(C(=O)[O-])c(=O)c2cc3c(cc21)OCO3,-4.34%
9,c1ccc(Oc2nc(NC3CCCCC3)c3nc[nH]c3n2)cc1,-2.48%
10,CCN(CC)CCNC(=O)COc1ccc(OC)cc1,-4.1%
11,CC[C@]1(O)C[C@@H]2C[N@@](CCc3c([nH]c4ccccc34)[C@@](C(=O)OC)(c3cc4c(cc3OC)N(C)[C@H]3[C@@](O)(C(=O)OC)[C@H](OC(C)=O)[C@]5(CC)C=CCN6CC[C@]43[C@@H]65)C2)C1,8.57%
12,CCCCCCCCCC(=O)O[C@H]1CC[C@H]2[C@@H]3CCC4=CC(=O)CC[C@@H]4[C@H]3CC[C@]12C,-0.22%
13,CNCCCC12CCC(c3ccccc31)c1ccccc12,107%
14,COc1cc(N)c(Cl)cc1C(=O)OCCCN1CCCCC1,0.68%
15,COc1cc(N)c(Cl)cc1C(=O)NC1CN2CCC1CC2 (stereo not shown),-9.6%
16,Clc1ccccc1CNC[C@H]1CC[C@H](CNCc2ccccc2Cl)CC1,111%
17,OC[C@H]1O[C@@H]2O[C@H]3[C@H](O)[C@@H](O)[C@@H](O[C@H]4[C@H](O)[C@@H](O)[C@@H](O[C@H]5[C@H](O)[C@@H](O)[C@@H](O[C@H]6[C@H](O)[C@@H](O)[C@@H](O[C@H]7[C@H](O)[C@@H](O)[C@@H](O[C@H]8[C@H](O)[C@@H](O)[C@@H](O[C@H]1[C@H](O)[C@H]2O)O[C@@H]8CO)O[C@@H]7CO)O[C@@H]6CO)O[C@@H]5CO)O[C@@H]4CO)O[C@@H]3CO,-4.2%
18,Cc1ncc(NC(=O)c2ccc(CN3CCN(C)CC3)c(C(F)(F)F)c2)cc1Nc1nccc(-c2cccnc2)n1,9.33%
